{
  "source": "the supplement of paper PMC8387472",
  "note": "Values joined by “and” are separate entries in the source; they are usually repeats but may differ in a detail not shown here. Identical values can stand only once. Counter-ions that a name gives are not always drawn. ± gives the standard deviation of the averaged measurements.",
  "data": [
    {"tested_on": "mESC LDLR-Dup GFP reporter (SpCas9 MH-deletion repair)", "test": "fraction of GFP+ cells relative to DMSO control (fold change); higher = more MH-deletion repair to in-frame LDLR (or more editing)", "conditions": "2 µM; 7 days post-transfection", "values": [
      {"smiles": "COc1ccc(CC(=O)Nc2nc3c(s2)CCc2ccccc2-3)cc1OC", "fraction of GFP+ cells": "1.51 ± 0.37"},
      {"smiles": "CNCc1ccc(-c2cc(-c3nc(-c4ccc(S(=O)(=O)C(C)C)cc4)cnc3N)on2)cc1", "fraction of GFP+ cells": "0.301 ± 0.12"},
      {"smiles": "N=C1CCCN1Cc1[nH]c(=O)[nH]c(=O)c1Cl", "note": "[Tipiracil hydrochloride]", "fraction of GFP+ cells": "0.837 ± 0.26"},
      {"smiles": "CN(C)CCCCC(=O)Nc1ccc(NC(=S)NC(=O)c2ccc(C(C)(C)C)cc2)cc1", "note": "[Tenovin-6]", "fraction of GFP+ cells": "0.625 ± 0.2"},
      {"smiles": "C[C@H]1COc2c(N3CCN(C)CC3)c(F)cc3c(=O)c(C(=O)O)cn1c23", "note": "[Levofloxacin]", "fraction of GFP+ cells": "0.954 ± 0.01"},
      {"smiles": "COc1cc2c(c(OC)c1OC)-c1c(cc3c(c1OC)OCO3)CC(C)C(C)C2", "note": "(centres undefined) [Schisandrin B (Sch B)]", "fraction of GFP+ cells": "1.02 ± 0.2"},
      {"smiles": "CC1COc2c(N3CCN(C)CC3)c(F)cc3c(=O)c(C(=O)O)cn1c23", "note": "(centres undefined) [Ofloxacin]", "fraction of GFP+ cells": "1.08 ± 0.19"},
      {"smiles": "Nc1nc(F)nc2c1ncn2[C@@H]1O[C@H](COP(=O)(O)O)[C@@H](O)[C@@H]1O", "note": "[Fludarabine Phosphate]", "fraction of GFP+ cells": "0.855 ± 0.23"},
      {"smiles": "Cc1cccc(Nc2cc(Cl)nc(SCC(=O)O)n2)c1C", "fraction of GFP+ cells": "1.56 ± 0.58"},
      {"smiles": "N#Cc1c(Oc2ccc(F)c(NC(=O)Cc3cccc(C(F)(F)F)c3)c2)ccc2nc(NC(=O)C3CC3)sc12", "fraction of GFP+ cells": "0.727 ± 0.25"},
      {"smiles": "Nc1nc(=O)c2nc(CNc3ccc(C(=O)N[C@@H](CCC(=O)O)C(=O)O)cc3)cnc2[nH]1", "note": "[Folic acid]", "fraction of GFP+ cells": "1.24 ± 0.46"},
      {"smiles": "CCCC(CCC)C(=O)O", "note": "[valproic acid]", "fraction of GFP+ cells": "0.696 ± 0.13"},
      {"smiles": "CCCC(CCC)C(=O)O", "note": "[Divalproex Sodium]", "fraction of GFP+ cells": "0.742 ± 0.1"},
      {"smiles": "CN1CCN(Cc2ccc(NC(=O)Nc3ccc(Oc4ccnc(N)n4)cc3)cc2C(F)(F)F)CC1", "fraction of GFP+ cells": "0.335 ± 0.13"},
      {"smiles": "CC(C)OC(=O)C(C)(C)Oc1ccc(C(=O)c2ccc(Cl)cc2)cc1", "note": "[Fenofibrate]", "fraction of GFP+ cells": "1.96 ± 0.19"},
      {"smiles": "NC(=O)c1cc(F)cc2c1C(=O)N(C1CCN(C3CCC(F)(F)CC3)CC1)C2", "fraction of GFP+ cells": "0.792 ± 0.12"},
      {"smiles": "CC(N)C12CC3CC(CC(C3)C1)C2", "note": "(centres undefined) [Rimantadine Hydrochloride]", "fraction of GFP+ cells": "0.701 ± 0.034"},
      {"smiles": "CCN1C(=O)CNc2ncc(-c3ccc(-c4nc[nH]n4)nc3C)nc21", "fraction of GFP+ cells": "0.696 ± 0.12"},
      {"smiles": "Nc1cc(F)ccc1NC(=O)/C=C/c1cnn(C/C=C/c2ccccc2)c1", "fraction of GFP+ cells": "0.555 ± 0.17"},
      {"smiles": "OCc1ccc(-c2ccc(-c3ccc(CO)s3)o2)s1", "fraction of GFP+ cells": "0.657 ± 0.23"},
      {"smiles": "CCN1CCN(Cc2ccc(Nc3ncc(F)c(-c4cc(F)c5nc(C)n(C(C)C)c5c4)n3)nc2)CC1", "fraction of GFP+ cells": "0.684 ± 0.039"},
      {"smiles": "N=C1NC(=O)/C(=C/c2ccc(O)cc2)S1", "note": "[Mirin]", "fraction of GFP+ cells": "0.862 ± 0.2"},
      {"smiles": "CC(=O)c1c(C)c2cnc(Nc3ccc(N4CCNCC4)cn3)nc2n(C2CCCC2)c1=O", "fraction of GFP+ cells": "1.36 and 0.964"},
      {"smiles": "COc1nc(N)nc2c1ncn2[C@@H]1O[C@H](CO)[C@@H](O)[C@@H]1O", "note": "[Nelarabine]", "fraction of GFP+ cells": "1.12 ± 0.14"},
      {"smiles": "CN1CCN(c2c(F)cc3c(=O)c(C(=O)O)cn4c3c2OCN4C)CC1", "note": "[Marbofloxacin]", "fraction of GFP+ cells": "1.19 ± 0.59"},
      {"smiles": "S=P(N1CC1)(N1CC1)N1CC1", "note": "[Thiotepa]", "fraction of GFP+ cells": "0.905 ± 0.27"},
      {"smiles": "CC(NC(=O)c1ccccc1/N=C/c1c(O)ccc2ccccc12)c1ccccc1", "note": "(centres undefined) [Sirtinol]", "fraction of GFP+ cells": "1.45 ± 0.24"},
      {"smiles": "CCOC(=O)NCCCC(=O)NCCc1ccccc1", "fraction of GFP+ cells": "0.748 ± 0.18"},
      {"smiles": "CCn1cc(C(=O)O)c(=O)c2cc(F)c(N3CCN(C)CC3)cc21", "note": "[Pefloxacin Mesylate Dihydrate]", "fraction of GFP+ cells": "1.13 ± 0.09"},
      {"smiles": "CC1=C(C(=O)Nc2cc3cn[nH]c3cc2F)C(c2ccc(C(F)(F)F)cc2)CC(=O)N1", "note": "(centres undefined)", "fraction of GFP+ cells": "1.27 ± 0.48"},
      {"smiles": "CCc1ccc(CCOc2ccc(CC3SC(=O)NC3=O)cc2)nc1", "note": "(centres undefined) [Pioglitazone HCl]", "fraction of GFP+ cells": "1.11 ± 0.13"},
      {"smiles": "O=c1oc2c(O)c(O)cc3c(=O)oc4c(O)c(O)cc1c4c23", "note": "[Ellagic acid]", "fraction of GFP+ cells": "0.913 ± 0.11"},
      {"smiles": "C/C(=C\\C(=O)Nc1ccccc1C(=O)O)c1ccc2ccccc2c1", "fraction of GFP+ cells": "0.984 ± 0.45"},
      {"smiles": "O=c1[nH]c(C2CCCN2)nc2c1oc1ccc(Cl)cc12", "note": "(centres undefined)", "fraction of GFP+ cells": "1.11 ± 0.15"},
      {"smiles": "CN1CCN(c2ccc(Nc3ncc4cc(C#N)c(=O)n(C5CCCC5)c4n3)cc2)CC1", "fraction of GFP+ cells": "0.705 ± 0.077"},
      {"smiles": "Cc1cn([C@H]2C[C@H](N=[N+]=[N-])[C@@H](CO)O2)c(=O)[nH]c1=O", "note": "[Zidovudine]", "fraction of GFP+ cells": "1.09 ± 0.18"},
      {"smiles": "O=C(CCCCCCNC(=O)c1cnc(N(c2ccccc2)c2ccccc2Cl)nc1)NO", "note": "[Citarinostat (ACY-241)]", "fraction of GFP+ cells": "0.902 ± 0.074"},
      {"smiles": "CCc1ccc(/C=C2/SC(=S)NC2=O)cc1", "fraction of GFP+ cells": "0.853 ± 0.25"},
      {"smiles": "CC(C)(O)C1CCC(C)(C2C(O)CC3(C)C4CC(O)C5C(C)(C)C(O)CCC56CC46CCC23C)O1", "note": "(centres undefined) [Cyclogalegenol]", "fraction of GFP+ cells": "0.875 ± 0.24"}
    ]}
  ]
}
